Screening results deposited in PubChem BioAssay by National Center for Advancing Translational Sciences (NCATS).
NPC1 promoter act – activates the NPC1 promoter. Huh7 NPC1 promoter luciferase reporter, 24 h. Potency, µM (top dose mostly 9.22 µM), without a hit: top-dose activation, usual class: activators. 320,000 tested, 2.4% active. AID 485313; note: % of control where 0% means no effect; nearly all actives have a fitted effect of over 60% in size
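Quantitative HTS used a cell-based reporter: Huh7 cells stably bearing the NPC1 promoter upstream of luciferase were treated with compounds for 24 h, and promoter activation was read as luminescence.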
FLuc counter – inhibits or activates purified firefly luciferase, miR-21 counter-screen. purified FLuc, Km substrates, luminescence inhibition. Potency, µM (top dose mostly 57.5 µM), inactives show top-dose activity change, negative = inhibition, most hits filed as inhibitors. 360,000 tested, 6.9% active. AID 588342;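 note: plate controls were vehicle for no effect and reference inhibitor for full effect; nearly all actives have a fitted effect of over 55% in size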
Target sequence (P08659 whole entry, looked up): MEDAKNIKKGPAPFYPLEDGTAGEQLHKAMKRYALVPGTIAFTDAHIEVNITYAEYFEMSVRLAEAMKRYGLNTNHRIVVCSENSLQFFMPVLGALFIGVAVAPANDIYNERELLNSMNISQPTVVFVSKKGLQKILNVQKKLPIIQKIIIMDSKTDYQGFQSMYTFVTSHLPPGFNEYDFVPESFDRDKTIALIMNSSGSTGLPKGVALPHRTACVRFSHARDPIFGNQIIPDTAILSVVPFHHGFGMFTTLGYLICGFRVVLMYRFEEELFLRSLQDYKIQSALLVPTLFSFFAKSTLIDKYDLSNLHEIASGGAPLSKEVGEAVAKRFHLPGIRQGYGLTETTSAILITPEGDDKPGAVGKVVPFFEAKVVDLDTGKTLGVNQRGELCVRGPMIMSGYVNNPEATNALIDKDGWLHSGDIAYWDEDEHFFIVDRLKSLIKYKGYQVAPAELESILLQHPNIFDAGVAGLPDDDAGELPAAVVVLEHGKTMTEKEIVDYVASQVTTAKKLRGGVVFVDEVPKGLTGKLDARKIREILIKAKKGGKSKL
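Purified P. pyralis luciferase, 10 nM final, with Km-level 10 uM D-luciferin and 10 uM ATP in 50 mM Tris acetate pH 7.5, 10 mM Mg acetate, 0.01% Tween-20, 0.05% BSA; 6-point qHTS titration about 60 µM downward; luminescence read.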
SMN2 splice enh – SMN2 splice variant enhancement. HEK293 SMN2-luciferase splicing reporter, luminescence, 30-36 h. Potency, µM (top dose mostly 46.1 µM), without a hit: at the top dose activity change, positive = activation, actives largely listed as activators. 210,000 tested, 2.8% active. AID 1458; note: % of control where 0% means no effect; nearly all actives have a fitted effect of over 55% in size
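qHTS luciferase splicing reporter: luminescence rises when SMN2 exon 7 is included in transfected HEK293 cells. Compound exposure lasted 30-36 h at 37C, with 4.5 mM final sodium butyrate as control, followed by a ONE-Glo read.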
Rab9 prom act – activators of Rab9 promoter | 320,000 tested, 2.8% active | Huh7 Rab9 promoter-luciferase reporter, luminescence, 24 h | AID 485297 | Potency, µM (titrated, usually from 9.22 µM), for the others: top-dose activation, negative = inhibition, most hits filed as activators; note: % of control where 0% means no effect; nearly all actives have a fitted effect of over 60% in size
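Luciferase signal after 10 min detection reagent at ambient indicates Rab9 promoter upregulation; stably transfected Huh7 cells were treated 24 h with compound in DMSO at 37 °C, 5% CO2.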
ELG1 genotoxic – induces genotoxicity in HEK293T cells with luciferase-tagged ELG1; HEK293T ELG1-luciferase reporter, luminescence, 16 h; Potency, µM (series often up to 46 µM), for the others: at the highest dose activity change, positive = activation, hits mostly activators; 330,000 tested, 1.3% active; note: % of control where 0% means no effect; nearly all actives have a fitted effect of over 60% in size
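Genotoxic stress is detected as increased luminescence from luciferase-tagged ELG1 in HEK293T cells, measured with ONE-Glo after a 16 hr treatment at 37 °C.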
ELG1 DNA repair – blocks ELG1-dependent DNA repair in HEK293T cells; HEK293T ELG1-luciferase reporter, luminescence, 16 h; DNA damage induced by 5-fluorouridine; Potency, µM (titrated, usually from 46.1 µM), for inactives: at the highest dose activity change, negative = inhibition, usual class: inhibitors; 330,000 tested, 2.3% active; AID 504467; note: % is set by controls: 0 for no effect and ±100 for the full control effect; nearly all actives have a fitted effect of over 55% in size
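Overnight (16 hr) co-exposure of 2,000 cells/well to 5-fluorouridine and compound at 37 °C preceded detection. Luciferase was quantified via ONE-Glo luminescence; loss of signal denotes inhibition.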
* = called active by the depositor. Compounds with a hit are over-represented: about 9.2% of the library has one in this group of screens. Calls come from the whole dose curve; as a rule, active = well fitted curve in the direction sought with a large enough effect; inconclusive = small, poorly fitted or top-dose-only effect, or another doubt; inactive = no such curve, though single readings can be large; an effect the other way counts as inactive or inconclusive. Potency is the fitted concentration of half-maximal effect.

What do the screens show for `O=P(COCCCCCOCP(=O)(c1ccccc1)c1ccccc1)(c1ccccc1)c1ccccc1`?
NPC1 promoter act: 2%; FLuc counter: 5%; SMN2 splice enh: -59%; Rab9 prom act: -1%; ELG1 genotoxic: -23%; ELG1 DNA repair: inconclusive

Results for Cc1cccc(S(=O)(=O)c2cn(Cc3ccccc3)c3cc(N4CCC(C)CC4)c(F)cc3c2=O)c1 ?
FLuc counter: -4%

What do the screens show for `O=C(Nc1ccc2[nH]c(=S)sc2c1)Nc1ccccc1F`?
NPC1 promoter act: 0.11µM*; FLuc counter: 21µM*; Rab9 prom act: 0.13µM*; ELG1 genotoxic: 0.58µM*; ELG1 DNA repair: inconclusive

Results for O=C(c1ccco1)N1CCN(C(c2ccccc2)c2nnnn2Cc2cccs2)CC1 (stereo unspecified) ?
NPC1 promoter act: 1%; FLuc counter: 5%; SMN2 splice enh: -14%; Rab9 prom act: 4%; ELG1 genotoxic: 0%; ELG1 DNA repair: 15%

What do the screens show for `O=C(CSc1nnc(NC(=O)c2ccco2)s1)Nc1ccc2c(c1)OCCO2`?
NPC1 promoter act: 9%; FLuc counter: 13µM*; SMN2 splice enh: 6%; Rab9 prom act: 0%; ELG1 genotoxic: 13%; ELG1 DNA repair: 0%

How did CCc1noc(C)c1C(=O)Nc1nc(-c2ccccc2)c(C(C)=O)s1 do in these assays?
NPC1 promoter act: -1%; FLuc counter: 15µM*; Rab9 prom act: -9%; ELG1 genotoxic: -2%; ELG1 DNA repair: inconclusive

Results for CC(C)(C)N/N=C1\CC(c2ccccc2)Oc2ccccc21 (stereo unspecified) ?
NPC1 promoter act: 1%; FLuc counter: -1%; Rab9 prom act: -3%; ELG1 genotoxic: -2%; ELG1 DNA repair: 18%

How did Cc1ccc(C(=O)Cn2nnc(-c3cccs3)n2)cc1 do in these assays?
NPC1 promoter act: inconclusive; FLuc counter: 5.4µM*; Rab9 prom act: 3.2µM*; ELG1 genotoxic: 2%; ELG1 DNA repair: 15%

Results for Cn1c2ccccc2c(=O)c2cc(C#Cc3ccccn3)ccc21 ?
NPC1 promoter act: 2.5µM*; FLuc counter: 3µM*; Rab9 prom act: 5µM*; ELG1 genotoxic: inconclusive; ELG1 DNA repair: inconclusive

How did Cc1ccc(C(=O)Nc2cccc(-c3cn4ccccc4n3)c2)cc1 do in these assays?
NPC1 promoter act: 24%; FLuc counter: 6µM*; Rab9 prom act: inconclusive; ELG1 genotoxic: 1%; ELG1 DNA repair: inconclusive

How did Cc1c(Cl)cccc1NC(=O)c1ccc2c(c1)CCN2S(=O)(=O)c1ccccc1 do in these assays?
FLuc counter: 4%; SMN2 splice enh: -3%

How did CCc1c(C)nc2cc(-c3cc(OC)cc(OC)c3)nn2c1N1CCCC1 do in these assays?
NPC1 promoter act: -2%; FLuc counter: -4%; SMN2 splice enh: -6%; Rab9 prom act: -21%; ELG1 genotoxic: -14%; ELG1 DNA repair: inconclusive

How did CCOc1ccc(CCNC(=O)Cn2nnc(-c3ccccc3Cl)n2)cc1OCC do in these assays?
FLuc counter: -1%; SMN2 splice enh: -5%

What do the screens show for `COC(=O)c1ccc(COC(=O)c2ccc(N(C)C)cc2)cc1`?
NPC1 promoter act: inconclusive; FLuc counter: -15%; SMN2 splice enh: 7.1µM*; Rab9 prom act: 21%; ELG1 genotoxic: 0%; ELG1 DNA repair: 24%

What do the screens show for `COCCNc1oc(-c2ccccc2Cl)nc1C#N`?
NPC1 promoter act: 17%; FLuc counter: 19µM*; SMN2 splice enh: 0%; Rab9 prom act: 9%; ELG1 genotoxic: 2%; ELG1 DNA repair: inconclusive

Results for COn1c(-c2ccc(Cl)cc2)nc2ncccc21 ?
NPC1 promoter act: inconclusive; FLuc counter: 21µM*; Rab9 prom act: inconclusive; ELG1 genotoxic: inconclusive; ELG1 DNA repair: inconclusive

What do the screens show for `Cc1cnc(C(=O)Nc2nccs2)cn1`?
NPC1 promoter act: inconclusive; FLuc counter: inconclusive; SMN2 splice enh: 8%; Rab9 prom act: 3.2µM*; ELG1 genotoxic: 24%; ELG1 DNA repair: inconclusive

How did Cc1cc(NC(=O)CN2C(=O)/C(=C/c3ccccc3F)SC2=S)no1 do in these assays?
NPC1 promoter act: 5%; FLuc counter: -1%; Rab9 prom act: 0%; ELG1 genotoxic: -7%; ELG1 DNA repair: -19%

How did CCOC(=O)C1CCN(C(=O)COC(=O)CNC(=O)c2ccc(C(C)(C)C)cc2)CC1 do in these assays?
ELG1 genotoxic: 1%; ELG1 DNA repair: 5%

How did CCOc1ccc(/C=C2\SC(=S)N(N3C(=O)C4CC4C3=O)C2=O)cc1 (stereo unspecified) do in these assays?
NPC1 promoter act: -2%; FLuc counter: inconclusive; SMN2 splice enh: 5%; Rab9 prom act: 0%; ELG1 genotoxic: 1%; ELG1 DNA repair: -1%

Results for CSCC[C@H](NC(=O)OC(C)(C)C)C(=O)N1CCC(C(=O)NCC(=O)Nc2ccc(C)cc2)CC1 ?
NPC1 promoter act: 0%; FLuc counter: 1%; Rab9 prom act: 7%; ELG1 genotoxic: -3%; ELG1 DNA repair: -3%

Results for Fc1ccccc1-c1nc2ccccc2[nH]1 ?
NPC1 promoter act: 3.5µM*; FLuc counter: 9.5µM*; Rab9 prom act: 1.8µM*; ELG1 genotoxic: inconclusive; ELG1 DNA repair: inconclusive

Results for CC(C)C(=O)N1CCN(c2ccc(NC(=O)COc3ccccc3[N+](=O)[O-])cc2)CC1 ?
NPC1 promoter act: -2%; FLuc counter: 4%; SMN2 splice enh: -81%; Rab9 prom act: -31%; ELG1 genotoxic: -26%; ELG1 DNA repair: 9.2µM*

What do the screens show for `Cc1ccc(OCC(=O)Nc2nonc2-c2ccc(Br)cc2)cc1C`?
FLuc counter: -10%

What do the screens show for `O=C(CCSCc1ccc(Cl)cc1)NC1CCCC1`?
NPC1 promoter act: -1%; FLuc counter: -2%; SMN2 splice enh: -8%; Rab9 prom act: -6%; ELG1 genotoxic: 1%; ELG1 DNA repair: 12%

How did NNC(=O)c1oc2nc(-c3ccco3)cc(-c3ccco3)c2c1N do in these assays?
NPC1 promoter act: -5%; FLuc counter: 0%; Rab9 prom act: 1%; ELG1 genotoxic: -11%; ELG1 DNA repair: inconclusive

How did COc1ccc(CC(=O)NCc2nc3cccnc3n2Cc2ccc(C)cc2)cc1 do in these assays?
FLuc counter: 2%

How did CC(=O)c1c(C)[nH]c(C(=O)N2CCN(c3cc(Cl)ccc3C)CC2)c1C do in these assays?
NPC1 promoter act: -23%; FLuc counter: 6%; SMN2 splice enh: 7%; Rab9 prom act: -15%; ELG1 genotoxic: -17%; ELG1 DNA repair: 3.7µM*

Results for Cc1cccc(NC(=O)c2cccc(S(=O)(=O)N3CCc4ccccc4C3)c2)n1 ?
NPC1 promoter act: -2%; FLuc counter: 6%; Rab9 prom act: 2%; ELG1 genotoxic: -3%; ELG1 DNA repair: inconclusive
